Screening data deposited in PubChem by several laboratories.
BoNT F protease – inhibitors of Botulinum neurotoxin F light chain protease. Multiplex microsphere protease cleavage assay, flow cytometry. 360,000 tested, 0.22% active. AID 588497. inhibition, % at 10 µM; in the data active means inhibition above about 35%, passing the limit was not always enough; inconclusive means no clear call, values can overlap the other calls
BoNT A protease – blocks Botulinum neurotoxin A light chain protease | 360,000 tested, 0.17% active | inhibition, % at 10 µM | multiplex microsphere protease substrate cleavage, flow cytometry | AID 588499
MazEF act – MazEF (E. coli) toxin RNase activation; FAM/BHQ RNA-DNA oligo cleavage fluorescence, 5 h; activation, % at 20 µM; 350,000 tested, 0.32% active; in the data active means activation above about 50%
Bead autofluor – flagged as autofluorescent in microsphere protease counterscreen. 360,000 tested, 3.1% active. compound autofluorescence counterscreen, microsphere flow cytometry; active compounds read high. fluorescence intensity (concentration not given with the values); in the data active means fluorescence intensity above about 16000; inconclusive means no clear call, values can overlap the other calls
Anthrax LF prot – inhibitors of Bacillus anthracis lethal factor protease. inhibition, % at 10 µM. P15917. multiplex microsphere protease cleavage assay, LF. 360,000 tested, 0.12% active
Target sequence (P15917 whole entry, looked up): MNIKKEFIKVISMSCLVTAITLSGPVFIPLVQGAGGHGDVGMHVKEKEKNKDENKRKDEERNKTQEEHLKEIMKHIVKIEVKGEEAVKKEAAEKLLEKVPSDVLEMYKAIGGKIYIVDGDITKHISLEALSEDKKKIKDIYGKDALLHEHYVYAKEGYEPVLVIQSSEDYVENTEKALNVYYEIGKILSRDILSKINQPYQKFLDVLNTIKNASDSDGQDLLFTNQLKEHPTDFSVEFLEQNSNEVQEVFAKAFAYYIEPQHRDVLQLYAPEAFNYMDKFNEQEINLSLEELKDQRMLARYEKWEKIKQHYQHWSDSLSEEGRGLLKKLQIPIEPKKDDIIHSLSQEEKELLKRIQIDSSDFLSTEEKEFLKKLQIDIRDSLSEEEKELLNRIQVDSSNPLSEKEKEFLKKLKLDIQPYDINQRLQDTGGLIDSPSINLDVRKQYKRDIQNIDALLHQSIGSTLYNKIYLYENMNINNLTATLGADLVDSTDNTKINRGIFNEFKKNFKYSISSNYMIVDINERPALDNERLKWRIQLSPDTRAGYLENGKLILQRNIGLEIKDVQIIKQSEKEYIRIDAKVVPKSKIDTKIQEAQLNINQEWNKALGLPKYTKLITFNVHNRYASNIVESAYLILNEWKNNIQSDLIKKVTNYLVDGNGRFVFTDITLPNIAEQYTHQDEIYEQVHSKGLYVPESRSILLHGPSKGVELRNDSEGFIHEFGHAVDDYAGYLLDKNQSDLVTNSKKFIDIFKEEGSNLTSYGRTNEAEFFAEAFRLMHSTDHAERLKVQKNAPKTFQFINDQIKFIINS
Hits are given with their value; – = inactive; ? = inconclusive; · = not tested or not shown; ! = not confirmed by another sample. An excerpt weighted towards active compounds, which were near 3.6% of everything screened. Unless noted, no stated cut-off is given here; in the data, active means inhibition above about 30%; inconclusive means no clear call, values can overlap the other calls; inactive means below that.

SMILES	BoNT F protease	BoNT A protease	MazEF act	Bead autofluor	Anthrax LF prot
CCN(C(=O)CSc1nc2nc(C)cc(C)n2n1)c1cccc(C)c1	–	–	–	16126	–
OC(c1ccccc1)c1cccnc1 (centres undefined)	–	–	–	–	–
COc1cccc(Nc2nc(-c3ccccc3O)nc3ccccc23)c1	–	–	74.7	–	–
CC(C(=O)NCc1ccco1)n1ccc2cc(S(=O)(=O)N3CCCCC3)ccc21 (centres undefined)	–	–	–	–	–
CC(=O)Nc1ccc(NC(=O)C(C)OC(=O)CC23CC4CC(CC(Br)(C4)C2)C3)cc1 (centres undefined)	–	–	–	–	–
CCC(=O)N(CC)C1=C(O)c2ccccc2C(=O)C1=O	–	–	–	20676	–
C[C@H](CO)N1C[C@H](C)[C@@H](CN(C)S(=O)(=O)c2cn(C)cn2)Oc2c(NC(=O)Nc3ccc4c(c3)OCO4)cccc2C1=O	–	–	–	–	–
CSc1ccccc1NS(=O)(=O)c1ccc2c(c1)OCCO2	–	–	–	20835	–
CCN(C(=O)COC(=O)/C=C/c1ccc(OC)c(OC)c1)c1c(N)n(Cc2ccccc2)c(=O)[nH]c1=O	–	–	–	–	–
COc1ccc(-c2oc3ccc(-c4cc(OC)c(OC)c(OC)c4)cc3c2-c2ccc(OC)cc2)cc1	·	·	–	·	·
COc1ccc(CCN(C)C/C=C/c2ccccc2[N+](=O)[O-])cc1OC	–	–	–	–	–
O=C(CCCN1C(=O)c2ccccc2C1=O)N1CCC(c2ccccc2)C1 (centres undefined)	–	–	–	20922	–
CCSc1nnc(NC(=O)C(C)C)s1	–	–	–	–	–
Cc1ccccc1C(=O)NNC(=S)NC(=O)c1ccc(Cl)cc1Cl	–	–	–	–	–
CCCCCCNC(=O)Cc1nc2nc(C)cc(C)n2n1	–	–	–	20841	–
COc1ccc(CCNC(=O)CSc2nc3ccccc3o2)cc1OC	–	–	–	23875	–
CCOC(=O)N1CCC(NC(=O)c2ccc(CNS(=O)(=O)c3ccc(F)cc3)cc2)CC1	–	–	–	17979	–
Cc1cc(NC(=O)CSc2nc3ccccc3c(=O)n2CCCC(=O)NCc2ccccc2)n[nH]1	–	–	–	16651	–
CCc1cccc(CC)c1-n1c(SCC(=O)N2CCc3ccccc3C2)nnc1-c1cccnc1	–	–	–	36354	–
CC(C)c1ccc(NC(=O)C2CC(=O)N(C(C)C)C2)cc1 (centres undefined)	?	–	–	–	–
O=C(NN=C(c1ccccc1)c1ccccn1)c1ccccc1	–	–	–	–	–
Cc1nn(-c2ccccc2)c(N2CCCC2)c1/C=N/NC(=S)Nc1ccccc1F	–	–	–	–	–
Cc1ccc(NC2CCCN(C(=O)CN3C(=O)c4ccccc4C3=O)C2)cc1C (centres undefined)	–	–	–	–	–
COc1ccccc1Oc1ccc(S(=O)(=O)N2CCCCC2C)cc1 (centres undefined)	–	–	–	–	–
Cc1ccc(NC(=O)COC(=O)Cn2ccc(=O)[nH]c2=O)cc1C	–	–	–	–	–
SMILES	BoNT F protease	BoNT A protease	MazEF act	Bead autofluor	Anthrax LF prot
Cc1ccc(CNS(=O)(=O)c2ccc3c(c2)OCCO3)cc1	–	–	–	–	–
COc1ccc(S(=O)(=O)NCCSCc2ccccc2C)cc1Br	–	–	–	16146	–
CCCC(C)C(=O)NC1CCSC1=O (centres undefined)	–	–	–	16556	–
O=C(/C=C/c1ccc(Cl)cc1)NCCSc1ccccc1	–	?	–	19211	–
Clc1ccc(Cn2cc(Br)cn2)cc1Cl	–	–	–	–	–
N#CCNC1CC(=O)N(c2ccccc2)C1=O (centres undefined)	–	–	–	–	–
COc1ccc(NC(=O)C23CC4CC(C2)CC(n2cnc(Br)n2)(C4)C3)cc1Cl	–	–	–	16232	–
c1ccc2nc3c(nc2c1)c1ccccc1n3CCN1CCOCC1	–	–	–	–	–
O=C(NC1CCCC1)C1CCN(C(=O)c2ccccc2Cl)CC1	–	–	–	–	–
Cc1nnc(-c2cccc(Br)c2)c2cn(-c3ccc(Br)cc3)nc12	–	–	–	17435	–
CC(=O)Oc1ccc(Cn2c(C)c(C(=O)NCc3ccccc3C(F)(F)F)sc2=O)cc1	–	–	·	–	–
CS(=O)(=O)Nc1ccccc1C(=O)Nc1cc(Cl)cc(Cl)c1	–	–	–	20510	–
COCCCn1c(=O)/c(=C\c2ccccc2OC(F)F)s/c1=C(/C#N)C(=O)NCCOC	–	–	83	–	–
CC(C)(C)C(=O)Nc1ccc(C(=O)COC(=O)C2=COCCO2)cc1	–	–	–	–	–
COc1cc(=O)[nH]c(SCc2c(F)c(F)c(F)c(F)c2F)n1	–	–	–	18910	–
CCOC(=O)Cn1c(-c2cccnc2Cl)nc2cc(Cl)c(Cl)cc21	–	?	–	20399	–
O=C1CC(c2cccc(Cl)c2)C(n2cncn2)C(=O)C1C1NCCc2ccccc21 (centres undefined)	–	–	–	–	–
Cc1cc(C)n(CCCNC(=O)C(C)(C)Oc2ccc(Cl)cc2)n1	–	–	–	–	–
CCCNC(=O)c1csc2c1CCCCC2	–	–	–	–	–
O=C(NCCCN1CCOCC1)c1onc(CSc2ccc(F)c(F)c2)c1C(=O)NCCCN1CCOCC1	–	–	–	–	–
Cc1ccnc(N2C(=O)OC(C)(C)C2(C)O)c1 (centres undefined)	–	–	–	16787	–
COc1cccc(OC)c1-c1nn2c(-c3ccco3)nnc2s1	–	–	–	20967	–
C[C@@H]1CN([C@H](C)CO)C(=O)c2c(c3ccccc3n2C)-c2ccccc2CO[C@H]1CN(C)C(=O)Nc1ccccc1	–	–	–	–	–
CCNC(=O)c1c(C)[nH]c(C(=O)OCC)c1C	–	–	–	24505	–
CC1CCCN(C(=O)CCc2nnc(-c3ccc4c(c3)OCO4)o2)C1 (centres undefined)	–	–	–	–	–
SMILES	BoNT F protease	BoNT A protease	MazEF act	Bead autofluor	Anthrax LF prot
O=C(NCCCN1CCCC1=O)C(=O)NCC1OCCN1S(=O)(=O)c1ccc(Cl)cc1 (centres undefined)	–	–	–	?	–
COCCCNc1ccn2nc(-c3ccc(OCc4ccccc4)cc3)cc2n1	–	–	·	–	–
Cn1cc(S(=O)(=O)N2CCCC2)cc1C(=O)NCCc1ccccc1	–	–	–	–	–
CSc1nncn1/N=C/c1ccccc1F	–	?	–	23258	–
CC(CCc1ccccc1)NC(=O)CNC(=O)c1ccccc1Br (centres undefined)	–	–	–	–	–
Cc1ccc(NC(=O)c2cc(-c3ccc(F)cc3)on2)cc1C	–	–	–	–	–
CN(Cc1cccs1)C(=O)C1CCN(S(=O)(=O)c2ccccc2)CC1	–	–	–	–	–
CSc1ccccc1NC(=O)c1ccccc1N(C)S(C)(=O)=O	–	–	–	22950	–
CC1(C(=O)N2CCOCC2)CCCCC1	?	–	–	–	–
